Screening data: PubChem, National Center for Advancing Translational Sciences (NCATS)
Most compounds without a hit are left out; they make up all but 7.3% or so of the library.
AmpC inh detg: blocks E. coli AmpC beta-lactamase in detergent assay. actives 0.041% (n = 370,000). AmpC hydrolysis of nitrocefin, absorbance 480 nm, 0.01% Triton. Potency, µM (doses to about 114 µM), usual class: inhibitors. P00811; further: nearly all actives have a fitted effect of over 25% in size
Target sequence (P00811 whole entry, looked up): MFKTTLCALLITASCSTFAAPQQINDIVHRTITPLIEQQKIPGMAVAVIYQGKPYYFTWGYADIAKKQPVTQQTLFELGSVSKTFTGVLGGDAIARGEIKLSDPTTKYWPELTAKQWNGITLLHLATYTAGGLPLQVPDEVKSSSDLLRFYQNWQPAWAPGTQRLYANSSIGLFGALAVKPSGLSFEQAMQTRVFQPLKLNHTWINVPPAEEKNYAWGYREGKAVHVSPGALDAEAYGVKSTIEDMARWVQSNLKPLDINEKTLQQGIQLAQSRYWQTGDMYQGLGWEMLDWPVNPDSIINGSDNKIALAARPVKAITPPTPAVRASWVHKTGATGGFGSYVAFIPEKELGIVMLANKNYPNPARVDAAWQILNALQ
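AmpC (5.3 nM in the dispensed reagent) in 20 mM phosphate pH 7.0 with 0.01% (detergent screen) or 0.0001% Triton X-100 was preincubated with compounds for 15 min at room temperature. Nitrocefin was then added from an 800 uM solution, and hydrolysis was followed at 480 nm.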
AmpC inh no detg: AmpC beta-lactamase inhibition without detergent | AmpC nitrocefin hydrolysis, absorbance 480 nm, 0.0001% Triton | Potency, µM (doses to about 57.1 µM), actives largely listed as inhibitors | actives 0.52% (n = 330,000); further: nearly all actives have a fitted effect of over 20% in size
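20 mM phosphate pH 7.0 + 0.01% (detergent screen) or 0.0001% Triton X-100; 5.3 nM AmpC reagent; cpd preinc 15 min RT; nitrocefin (800 uM stock) to start; A480 q20 s × 4 min; Activity was normalised to no-enzyme and no-compound control wells.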
HCMV inh: blocks human cytomegalovirus replication. HFF cells, HCMV-luciferase reporter, 72 h; active compounds read low. activity change, negative = inhibition, % at 57.5 µM. actives 4.5% (n = 410,000); in the data active means activity change below about -60%; inconclusive means no clear call, values can overlap the other calls; inactive means above about -39%
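Steps: HFFs plated, 16 h 37C; compounds added; HCMV-luciferase added to MOI 1 PFU/cell; 72 h 37C; OneGlo reagent, 5 min room temperature; luminescence read, normalized to controls.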
FMDV antiviral: blocks foot and mouth disease virus; Potency, µM (titrated, usually from 57.9 µM), most hits filed as inhibitors; FMDV antiviral cell-based qHTS; actives 1.2% (n = 410,000); AID 1159524; calls by dose curve; tested in HEK293T cells; further: read-out not given here; nearly all actives have a fitted effect of over 45% in size
HCV inh: HCV inhibition; AID 651820; actives 3.4% (n = 340,000); Huh7.5.1 HCVcc-Cre infection, luciferase reporter, 44 h; Potency, µM (highest dose often 41.8 µM), most hits filed as inhibitors
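A cell-based infection assay in which seeded cells (1,000 per well) receive test compound after 4 h, are inoculated with HCVcc-Cre at approximately 0.5 moi, and are incubated 44 h before luminescence detection.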
Each line names hits and unclear results; the compound was inactive in the other large screens. Unless noted, the call rests on the fitted dose curve; in most records, active means well fitted curve in the direction sought with a large enough effect; inconclusive means small, poorly fitted or top-dose-only effect, or another doubt; inactive means no such curve, though single readings can be large; an effect the other way counts as inactive or inconclusive.

CCN(CCCNC(=O)c1cc2cc3ccc(OC)cc3nc2s1)c1ccccc1	HCMV inh -77 (no result: HCV inh)
CC(C)(C)c1csc(N/N=C/c2ccc(O)cc2)n1	AmpC inh no detg 10µM, HCV inh inconclusive
O=C(O)c1cccc(N/N=C/c2cccs2)c1	FMDV antiviral 2.24µM
Cc1ccc(Nc2sc(C(=O)c3ccccc3)c(N)c2S(=O)(=O)c2ccccc2)cc1Cl	none (no result: AmpC inh no detg, HCV inh)
Cc1oc(-c2ccc(Cl)cc2)nc1CN1CCCC(C(=O)NCc2cccnc2)C1 (stereo not drawn)	HCMV inh -84, FMDV antiviral inconclusive, HCV inh 1µM
Cc1ccc(C(=O)NC(C)C(c2cccs2)N2CCCC2)s1 (stereo not drawn)	none
CC(OC(=O)c1cc2sccc2n1C)C(=O)NCc1cccs1 (stereo not drawn)	HCMV inh inconclusive, HCV inh inconclusive (no result: FMDV antiviral)
CCOc1ccccc1NC(=O)Nc1cc(C(=O)NCc2ccc(C)cc2)ccc1N1CCCC1	HCMV inh -85 (no result: AmpC inh no detg, HCV inh)
CC(C)N(C(=O)CSc1nnc(C2CC2)n1C1CC1)c1ccccc1	none
COc1ccc(CCN2CC(C(=O)OCC(=O)Nc3c(C)nn(-c4ccccc4)c3C)CC2=O)cc1OC (stereo not drawn)	none
CCN(Cc1ccccc1)S(=O)(=O)c1ccc(C(=O)N(CCCN(C)C)c2nc3cc(C)cc(C)c3s2)cc1	HCV inh 10µM
Nc1ncnc2c1ncn2[C@@H]1O[C@H](COP(=O)(O)OP(=O)(O)OP(=O)(O)O)[C@@H](O)[C@H]1O	AmpC inh detg inconclusive, HCV inh 0.56µM (no result: HCMV inh)
Cc1ncc2c(c1CNS(=O)(=O)N(C)C)CCN(C(=O)/C=C/c1ccccc1Cl)C2	none (no result: AmpC inh detg, AmpC inh no detg, HCMV inh, HCV inh)
COc1ccc(C(C#N)c2ccc(Cl)nn2)cc1 (stereo not drawn)	none
COC(=O)NC(=C(Cl)Cl)S(=O)(=O)c1ccccc1	FMDV antiviral 28µM, HCV inh 11µM (no result: AmpC inh no detg)
CNC(=O)c1cccc(-c2ccc3ncc(-c4cccc(C(=O)NCCN(C)C)c4)n3n2)c1	none (no result: AmpC inh detg, AmpC inh no detg, FMDV antiviral, HCV inh)
COc1ccc(CCNC(=O)c2cc(=O)c3cc(C)c(C)cc3o2)cc1OC	none (no result: AmpC inh no detg, HCV inh)
COc1cc(/C=C(/C(=O)c2cccs2)c2nc3ccccc3[nH]2)ccc1O	HCMV inh -99, FMDV antiviral 25µM, HCV inh inconclusive
COc1ccc2nc3sc(C(=O)N4CCN(C)CC4)cc3cc2c1	none
Cc1ccc(C(=O)NC(=C(Cl)Cl)S(=O)(=O)c2ccccc2)cc1	HCMV inh -70, FMDV antiviral inconclusive, HCV inh 11µM
CN1CC=C(c2c[nH]c3ccccc23)CC1	AmpC inh detg inconclusive, HCV inh 6.3µM
COc1ccc(C(CC(=O)N2CCOCC2)c2c(OC)cc(OC)c3ccc(=O)oc23)cc1 (stereo not drawn)	none
N#CC(c1ccc(Cl)nn1)c1ccc(Cl)cc1Cl (stereo not drawn)	HCV inh 11µM
CCOc1c(Cl)cc(CNCCc2c[nH]c3ccccc23)cc1OC	HCV inh 22µM
Cc1ccc(S(=O)(=O)N(C)c2ccc(OC(C)C(=O)N(C)c3ccccc3)cc2)cc1 (stereo not drawn)	AmpC inh detg inconclusive, HCV inh 11µM
O=C1C=CC(=O)N1CCCCCCCCCCN1C(=O)C=CC1=O	FMDV antiviral 20µM, HCV inh inconclusive (no result: AmpC inh detg, AmpC inh no detg)
O=C(N/N=C/c1cccs1)C(=O)Nc1cccc(Cl)c1	AmpC inh detg inconclusive
CC(NC(=O)c1ccc(CSc2nc3ccncc3n2Cc2ccc(F)cc2)cc1)c1ccccc1 (stereo not drawn)	none (no result: AmpC inh no detg, HCV inh)
CC(C)OCCCn1c(=O)c2ccccc2n2c(-c3ccccc3)nnc12	none (no result: AmpC inh no detg, HCV inh)
Cc1cc(C)n2nc(S(=O)(=O)N(CC(C)C)CC(C)C)nc2n1	AmpC inh detg inconclusive, AmpC inh no detg 10µM
COc1ccc(C2N(C(C)=O)CCCN2S(=O)(=O)c2ccc(C)cc2)cc1 (stereo not drawn)	HCMV inh -62
COc1ccc(Nc2oc(-c3ccco3)nc2S(=O)(=O)c2ccc(F)cc2)cc1	AmpC inh detg inconclusive, HCMV inh inconclusive, HCV inh inconclusive
O=C(O)CCCCCN1C(=O)/C(=C\c2ccncc2)SC1=S	HCMV inh -98.7
COc1cccc(-n2cc(C(=O)NCc3ccc(C)cc3)c3ccccc3c2=O)c1	none (no result: AmpC inh no detg, HCV inh)
COC(=O)/C(=C\c1ccc(O)cc1)c1nc2ccccc2[nH]1	none
COc1cc(NC(=O)c2ccccc2-n2cnnn2)cc(OC)c1	AmpC inh detg inconclusive
S=C(NCc1ccc2c(c1)OCO2)NC1CCN(Cc2ccccc2)CC1	HCMV inh -78, HCV inh inconclusive
CCn1nc(C(=O)Nc2ccccc2N2CCCC2)c2ccccc2c1=O	AmpC inh detg inconclusive, FMDV antiviral inconclusive, HCV inh 10µM
N#Cc1nc(-c2cccs2)oc1N1CCN(c2ccccc2)CC1	HCV inh 2.8µM
CNc1nc(NCc2ccc(N(C)C)cc2)c2sccc2n1	none (no result: AmpC inh detg, AmpC inh no detg, HCMV inh, HCV inh)
CC1(CO)COC2(OC1)C(=O)Nc1ccccc12 (stereo not drawn)	HCMV inh -75.7
COc1ccccc1CN1CCCCC1c1cccnc1 (stereo not drawn)	HCMV inh -86
Cc1cc(C)n2nc(C(=O)NCC3Cc4cccc(-c5ccc(S(C)(=O)=O)cc5)c4O3)cc2n1 (stereo not drawn)	none (no result: AmpC inh detg, AmpC inh no detg, HCMV inh, HCV inh)
Cc1ccc(C)c(NC(=S)/C(=C(\[O-])c2ccc(OC(F)F)cc2)[n+]2ccccc2)c1	none
CCOCCCNC(=O)c1cc(Sc2ccc(F)cc2)nc2ccccc12	HCMV inh -62
N#Cc1c(Cl)nc(-c2ccncc2)nc1-c1ccccc1	none
Cc1ccc(C(C)C)c(OCC(O)CN(C)Cc2ccccc2)c1 (stereo not drawn)	HCMV inh -70, FMDV antiviral inconclusive, HCV inh inconclusive
COc1ccc(S(=O)(=O)N(C)C[C@@H]2Oc3c(NS(=O)(=O)c4cn(C)cn4)cccc3C(=O)N([C@@H](C)CO)C[C@@H]2C)cc1	none (no result: AmpC inh detg)
O=c1[nH]c2ccc(NCc3ccc(-c4ccc(F)cc4)o3)cc2[nH]1	none (no result: AmpC inh no detg, HCV inh)
COc1ccc(N(C)S(=O)(=O)c2cccc(C(=O)Nc3ccc4c(c3)OCCO4)c2)cc1	HCV inh 10µM
COc1ccc2nc(SCC(=O)N3CCCCCC3)c(C#N)cc2c1	HCV inh 6.3µM
CSc1nc(N)nc2c1ncn2CC(=O)N1CCN(Cc2c(C)cc(C)cc2C)CC1	FMDV antiviral inconclusive, HCV inh 1.4µM (no result: AmpC inh detg)
COc1ccc(S(=O)(=O)N(C)C)cc1NC(=O)COC(=O)C1CC1	none (no result: AmpC inh detg)
CCN(CC)c1ccc(NC(=O)/C=C\c2ccccc2Cl)cc1	HCV inh inconclusive (no result: FMDV antiviral)
COC(=O)CN1C(=O)[C@H]2[C@@H](c3ccc(C)o3)N3C(=O)CN(CCO)C(=O)[C@@]3(Cc3ccccc3)[C@H]2C1=O	AmpC inh detg inconclusive
Cc1ncc2c(c1CNC(=O)c1ccc3c(c1)OCO3)CCN(C(=O)c1noc3c1CCCC3)C2	none (no result: AmpC inh detg, AmpC inh no detg, HCMV inh, HCV inh)
CC(=O)NC12CC3CC(C1)CC(C(=O)N1CCN(S(=O)(=O)c4cccc(C(F)(F)F)c4)CC1)(C3)C2	HCMV inh inconclusive
CC(=O)NCCc1nc2ccccc2n1CCc1ccccc1	none
CN(C)CCCN(C(=O)c1ccc(S(=O)(=O)N(C)Cc2ccccc2)cc1)c1nc2cc3c(cc2s1)OCO3	HCMV inh inconclusive, HCV inh inconclusive
COc1cc(C(=O)NC(c2ccccc2Cl)c2cc(Cl)c3cccnc3c2O)cc(OC)c1OC (stereo not drawn)	HCMV inh -79 (no result: AmpC inh no detg, HCV inh)
Cc1ccc(S(=O)(=O)N2[C@@H](c3cccc(Cl)c3)C(C(=O)O)=CC[C@H]2c2ccc(C(C)C)cc2)cc1	HCV inh inconclusive
CCCc1c(C(=O)Nc2ccc(F)cc2C)cnn1-c1ccccc1	none
